# PubChem BioAssay (NCI)
# This is part of a sample that, as a whole, favours compounds with a hit. Of some 79,000 tested, about 15% had one in any assay. A number with no mark means an inactive call. Activity calls are given as the source filed them. Rule as the data show it: active = growth inhibition above about 70%; inactive = the rest.
# Legend:
# [1] = NCI Yeast Anticancer Drug Screen. Data for the rad52 strain (AID 147);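 also: 0% = growth of vehicle-treated control cultures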; settings: S. cerevisiae rad52 mutant growth inhibition, stronger effect = higher value
# In short: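 Yeast strain carrying a DNA damage repair alteration was exposed to test compounds. Growth inhibition was measured relative to vehicle-treated controls.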
# [2] = NCI Yeast Anticancer Drug Screen. Data for the wt1 strain (AID 149);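 also: 0% = growth of vehicle-treated wt1 cultures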; settings: S. cerevisiae wt1 strain (SPY 50644) growth inhibition, stronger effect = higher value
# In short: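 wt1 yeast, compound-treated; % growth inhibition vs vehicle control.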
# [3] = NCI Yeast Anticancer Drug Screen. Data for the rad50EPP+ strain (AID 151);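 also: 0% = growth of vehicle-treated control cultures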; settings: S. cerevisiae rad50 mutant strain, stronger effect = higher value
# In short: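 Yeast strain carrying rad50 alteration (rad50EPP+) exposed to compounds; growth inhibition measured relative to vehicle-treated controls.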
# [4] = NCI Yeast Anticancer Drug Screen. Data for the mgt1 strain (AID 153); settings: S. cerevisiae mgt1 mutant growth inhibition, stronger effect = higher value
# In short: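 Yeast mgt1 strain (DNA repair/cell-cycle alteration panel) exposed to compounds; growth inhibition measured relative to vehicle-treated controls.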
# [5] = NCI Yeast Anticancer Drug Screen. Data for the rad50 strain (AID 155);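 also: 0% = growth of vehicle-only cultures of the same strain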; settings: S. cerevisiae rad50 strain growth inhibition, stronger effect = higher value
# In short: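 Genetically altered yeast (DNA repair pathway); compound treatment; growth inhibition vs vehicle ctrl.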
# [6] = NCI Yeast Anticancer Drug Screen. Data for the mec2-1 strain (AID 157); settings: S. cerevisiae mec2-1 strain, stronger effect = higher value
# In short: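 mec2-1 yeast strain, carrying an alteration in DNA damage repair or cell cycle control, was exposed to compounds; growth inhibition was measured relative to vehicle-treated controls.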
# [7] = NCI Yeast Anticancer Drug Screen. Data for the rad14 strain (AID 159);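 also: 0% = growth of vehicle-treated control cultures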; settings: S. cerevisiae rad14 strain growth inhibition, stronger effect = higher value
# In short: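 Test compounds were applied to a repair-deficient yeast strain. Its growth was then compared with that of cultures given vehicle alone, and inhibition was expressed relative to those controls.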
# [8] = NCI Yeast Anticancer Drug Screen. Data for the sgs1 mgt1 strain (AID 161);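 also: 0% = growth of cultures given vehicle only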; settings: S. cerevisiae sgs1 mgt1 strain, stronger effect = higher value
# In short: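 Compounds are added to genetically altered yeast, and growth is compared with cultures given vehicle alone to give percent inhibition.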
# [9] = NCI Yeast Anticancer Drug Screen. Data for the CLN2oe strain (AID 163);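 also: 0% = growth of vehicle-only control cultures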; settings: S. cerevisiae CLN2oe strain, stronger effect = higher value
# In short: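 Yeast cells carrying a defined cell-cycle control alteration were exposed to test compounds. Growth inhibition was scored against vehicle-treated control cultures.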
# [10] = NCI Yeast Anticancer Drug Screen. Data for the cln2 rad14 strain (AID 165);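 also: 0% = growth equal to vehicle treated cultures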; settings: S. cerevisiae cln2 rad14 strain, stronger effect = higher value
# In short: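 Yeast carrying cln2 and rad14 alterations (cell cycle control and DNA damage repair) were exposed to compounds. Growth inhibition was measured against vehicle-treated controls.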
# [11] = NCI Yeast Anticancer Drug Screen. Data for the bub3 strain (AID 167); settings: S. cerevisiae bub3 mutant strain, stronger effect = higher value
# In short: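 Yeast carrying a defined mutation is treated with each compound, and growth is compared with that of vehicle-exposed cells to give inhibition.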
# [12] = NCI Yeast Anticancer Drug Screen. Data for the wt2 strain (AID 169);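 also: 0% = growth of vehicle-treated yeast cultures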; settings: S. cerevisiae wt2 strain growth inhibition, stronger effect = higher value
# In short: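 Yeast cells were exposed to test compounds, and growth inhibition was measured relative to vehicle-treated controls.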
# [13] = NCI Yeast Anticancer Drug Screen. Data for the mlh1 strain (AID 171);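 also: 0% = growth of vehicle-treated control cultures of the same strain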; settings: S. cerevisiae mlh1 strain growth inhibition, stronger effect = higher value
# In short: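 Yeast carrying a defined genetic alteration in DNA damage repair or cell cycle control were exposed to test compounds. Growth inhibition was measured relative to vehicle-treated controls.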
# [14] = NCI Yeast Anticancer Drug Screen. Data for the sgs1 strain (AID 173);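 also: 0% = growth of vehicle-only control cultures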; settings: S. cerevisiae sgs1 mutant, stronger effect = higher value
# In short: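 Yeast mutant strains carrying defined defects in DNA damage repair or cell cycle control were exposed to test compounds. Growth inhibition was scored against vehicle-treated controls.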
# [15] = NCI Yeast Anticancer Drug Screen. Data for the mlh1 rad18 strain (AID 175); settings: S. cerevisiae mlh1 rad18 strain growth inhibition, stronger effect = higher value
# In short: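 Growth inhibition of the yeast strain was measured after compound exposure and expressed relative to vehicle-treated controls. The strain carries defined defects in DNA damage repair.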
# [16] = NCI Yeast Anticancer Drug Screen. Data for the rad18 strain (AID 177); settings: S. cerevisiae rad18 mutant growth inhibition, stronger effect = higher value
# In short: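 Yeast carrying a defined DNA damage repair alteration were exposed to compounds. Growth inhibition was expressed relative to vehicle-treated controls.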
# [17] = at 5.0 µM (retest, dose inferred, filed as 0.5)
# [18] = at 50.0 µM (retest, dose inferred, filed as 5.0)
smiles,measurement,setting,value
CC(C)[Si]1(C(C)C)OCC2OC(n3cnc4c(N)ncnc43)C(N)C2O[Si](C(C)C)(C(C)C)O1 (stereo unspecified),growth inhibition,[1]; at 1.2 µM,3%
same,growth inhibition,[1]; at 3.7 µM,9%
same,growth inhibition,[1]; at 11.0 µM,32%
same,growth inhibition,[1]; at 33.0 µM,98% (active)
same,growth inhibition,[1]; at 100.0 µM,98% (active)
same,growth inhibition,[2]; at 1.2 µM,5%
same,growth inhibition,[2]; at 3.7 µM,11%
same,growth inhibition,[2]; at 11.0 µM,34%
same,growth inhibition,[2]; at 33.0 µM,98% (active)
same,growth inhibition,[2]; at 100.0 µM,98% (active)
same,growth inhibition,[3]; at 1.2 µM,10%
same,growth inhibition,[3]; at 3.7 µM,20%
same,growth inhibition,[3]; at 11.0 µM,15%
same,growth inhibition,[3]; at 33.0 µM,24%
same,growth inhibition,[3]; at 100.0 µM,89% (active)
same,growth inhibition,[4]; at 1.2 µM,19%
same,growth inhibition,[4]; at 3.7 µM,16%
same,growth inhibition,[4]; at 11.0 µM,20%
same,growth inhibition,[4]; at 33.0 µM,98% (active)
same,growth inhibition,[4]; at 100.0 µM,98% (active)
same,growth inhibition,[5]; at 1.2 µM,7%
same,growth inhibition,[5]; at 3.7 µM,10%
same,growth inhibition,[5]; [17],38%
same,growth inhibition,[5]; at 11.0 µM,41%
same,growth inhibition,[5]; at 33.0 µM,98% (active)
same,growth inhibition,[5]; [18],98% (active)
same,growth inhibition,[5]; at 50.0 µM,89.8% (active)
same,growth inhibition,[5]; at 100.0 µM,98% (active)
same,growth inhibition,[6]; at 1.2 µM,19%
same,growth inhibition,[6]; at 3.7 µM,-5%
same,growth inhibition,[6]; [17],14%
same,growth inhibition,[6]; at 11.0 µM,14%
same,growth inhibition,[6]; at 33.0 µM,98% (active)
same,growth inhibition,[6]; [18],99% (active)
same,growth inhibition,[6]; at 50.0 µM,90.4% (active)
same,growth inhibition,[6]; at 100.0 µM,98% (active)
same,growth inhibition,[7]; at 1.2 µM,-1%
same,growth inhibition,[7]; at 3.7 µM,1%
same,growth inhibition,[7]; at 11.0 µM,13%
same,growth inhibition,[7]; at 33.0 µM,98% (active)
same,growth inhibition,[7]; at 100.0 µM,98% (active)
same,growth inhibition,[8]; [17],7%
same,growth inhibition,[8]; [18],99% (active)
same,growth inhibition,[8]; at 50.0 µM,88.8% (active)
same,growth inhibition,[9]; at 1.2 µM,14%
same,growth inhibition,[9]; at 3.7 µM,2%
same,growth inhibition,[9]; at 11.0 µM,5%
same,growth inhibition,[9]; at 33.0 µM,97% (active)
same,growth inhibition,[9]; at 100.0 µM,98% (active)
same,growth inhibition,[10]; [17],18%
same,growth inhibition,[10]; [18],99% (active)
same,growth inhibition,[10]; at 50.0 µM,89.3% (active)
same,growth inhibition,[11]; at 1.2 µM,-3%
same,growth inhibition,[11]; at 3.7 µM,-10%
same,growth inhibition,[11]; [17],-26%
same,growth inhibition,[11]; at 11.0 µM,9%
same,growth inhibition,[11]; at 33.0 µM,97% (active)
same,growth inhibition,[11]; [18],99% (active)
same,growth inhibition,[11]; at 50.0 µM,86.5% (active)
same,growth inhibition,[11]; at 100.0 µM,98% (active)
same,growth inhibition,[12]; at 1.2 µM,-50%
same,growth inhibition,[12]; at 3.7 µM,-34%
same,growth inhibition,[12]; at 11.0 µM,93% (active)
same,growth inhibition,[12]; at 33.0 µM,98% (active)
same,growth inhibition,[12]; at 100.0 µM,97% (active)
same,growth inhibition,[13]; at 1.2 µM,3%
same,growth inhibition,[13]; at 3.7 µM,14%
same,growth inhibition,[13]; at 11.0 µM,32%
same,growth inhibition,[13]; at 33.0 µM,97% (active)
same,growth inhibition,[13]; at 100.0 µM,98% (active)
same,growth inhibition,[14]; at 1.2 µM,6%
same,growth inhibition,[14]; at 3.7 µM,5%
same,growth inhibition,[14]; at 11.0 µM,19%
same,growth inhibition,[14]; at 33.0 µM,97% (active)
same,growth inhibition,[14]; at 100.0 µM,98% (active)
same,growth inhibition,[15]; [17],47%
same,growth inhibition,[15]; [18],99% (active)
same,growth inhibition,[15]; at 50.0 µM,87.4% (active)
same,growth inhibition,[16]; at 1.2 µM,-8%
same,growth inhibition,[16]; at 3.7 µM,2%
same,growth inhibition,[16]; at 11.0 µM,22%
same,growth inhibition,[16]; at 33.0 µM,97% (active)
same,growth inhibition,[16]; at 100.0 µM,97% (active)
CC(C)(CN1CCCCC1)C(=O)CC(SCCS(=O)(=O)O)c1ccccc1 (stereo unspecified),growth inhibition,[1]; at 1.2 µM,6%
same,growth inhibition,[1]; at 3.7 µM,4%
same,growth inhibition,[1]; at 11.0 µM,25%
same,growth inhibition,[1]; at 33.0 µM,34%
same,growth inhibition,[1]; at 100.0 µM,18%
same,growth inhibition,[2]; at 1.2 µM,-63%
same,growth inhibition,[2]; at 3.7 µM,1%
same,growth inhibition,[2]; at 11.0 µM,0%
same,growth inhibition,[2]; at 33.0 µM,4%
same,growth inhibition,[2]; at 100.0 µM,10%
same,growth inhibition,[3]; at 1.2 µM,1%
same,growth inhibition,[3]; at 3.7 µM,0%
same,growth inhibition,[3]; at 11.0 µM,-1%
same,growth inhibition,[3]; at 33.0 µM,-1%
same,growth inhibition,[3]; at 100.0 µM,-5%
same,growth inhibition,[4]; at 1.2 µM,1%
same,growth inhibition,[4]; at 3.7 µM,5%
same,growth inhibition,[4]; at 11.0 µM,6%
same,growth inhibition,[4]; at 33.0 µM,8%
same,growth inhibition,[4]; at 100.0 µM,12%
same,growth inhibition,[5]; at 1.2 µM,1%
same,growth inhibition,[5]; at 3.7 µM,4%
same,growth inhibition,[5]; [17],10%
same,growth inhibition,[5]; at 11.0 µM,8%
same,growth inhibition,[5]; at 33.0 µM,14%
same,growth inhibition,[5]; [18],7%
same,growth inhibition,[5]; at 50.0 µM,9.6%
same,growth inhibition,[5]; at 100.0 µM,11%
same,growth inhibition,[6]; at 1.2 µM,-1%
same,growth inhibition,[6]; at 3.7 µM,-4%
same,growth inhibition,[6]; [17],11%
same,growth inhibition,[6]; at 11.0 µM,0%
same,growth inhibition,[6]; at 33.0 µM,9%
same,growth inhibition,[6]; [18],-3%
same,growth inhibition,[6]; at 50.0 µM,-12.1%
same,growth inhibition,[6]; at 100.0 µM,8%
same,growth inhibition,[7]; at 1.2 µM,3%
same,growth inhibition,[7]; at 3.7 µM,9%
same,growth inhibition,[7]; at 11.0 µM,17%
same,growth inhibition,[7]; at 33.0 µM,31%
same,growth inhibition,[7]; at 100.0 µM,39%
same,growth inhibition,[8]; [17],17%
same,growth inhibition,[8]; [18],1%
same,growth inhibition,[8]; at 50.0 µM,-2%
same,growth inhibition,[9]; at 1.2 µM,-6%
same,growth inhibition,[9]; at 3.7 µM,0%
same,growth inhibition,[9]; at 11.0 µM,8%
same,growth inhibition,[9]; at 33.0 µM,15%
same,growth inhibition,[9]; at 100.0 µM,31%
same,growth inhibition,[10]; [17],72% (active)
same,growth inhibition,[10]; [18],69%
same,growth inhibition,[10]; at 50.0 µM,46.3%
same,growth inhibition,[11]; at 1.2 µM,-1%
same,growth inhibition,[11]; at 3.7 µM,-6%
same,growth inhibition,[11]; [17],19%
same,growth inhibition,[11]; at 11.0 µM,-1%
same,growth inhibition,[11]; at 33.0 µM,5%
same,growth inhibition,[11]; [18],32%
same,growth inhibition,[11]; at 50.0 µM,12.1%
same,growth inhibition,[11]; at 100.0 µM,13%
same,growth inhibition,[12]; at 1.2 µM,0%
same,growth inhibition,[12]; at 3.7 µM,2%
same,growth inhibition,[12]; at 11.0 µM,5%
same,growth inhibition,[12]; at 33.0 µM,11%
same,growth inhibition,[12]; at 100.0 µM,15%
same,growth inhibition,[13]; at 1.2 µM,0%
same,growth inhibition,[13]; at 3.7 µM,2%
same,growth inhibition,[13]; at 11.0 µM,3%
same,growth inhibition,[13]; at 33.0 µM,6%
same,growth inhibition,[13]; at 100.0 µM,13%
same,growth inhibition,[14]; at 1.2 µM,3%
same,growth inhibition,[14]; at 3.7 µM,6%
same,growth inhibition,[14]; at 11.0 µM,7%
same,growth inhibition,[14]; at 33.0 µM,19%
same,growth inhibition,[14]; at 100.0 µM,22%
same,growth inhibition,[15]; [17],17%
same,growth inhibition,[15]; [18],-1%
same,growth inhibition,[15]; at 50.0 µM,5.05%
same,growth inhibition,[16]; at 1.2 µM,10%
same,growth inhibition,[16]; at 3.7 µM,11%
same,growth inhibition,[16]; at 11.0 µM,16%
same,growth inhibition,[16]; at 33.0 µM,26%
same,growth inhibition,[16]; at 100.0 µM,37%
